# Measurements as given in ChEMBL document CHEMBL1961873, “Compounds: GSK PKIS; Assays: Nanosyn kinase panel” (2012).
# Key:
# [1] = molecular target: Sphingosine kinase 1 (Homo sapiens) (UniProt Q9NYA1); settings: at 1 µM;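 note: mean SPHK1 inhibition value reported from the GSK PKIS kinase panel screen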
# [2] = molecular target: T1, Sphingosine kinase 2 (Homo sapiens) (UniProt Q9NRA0); settings: at 0.1 µM
# T1 sequence (whole entry): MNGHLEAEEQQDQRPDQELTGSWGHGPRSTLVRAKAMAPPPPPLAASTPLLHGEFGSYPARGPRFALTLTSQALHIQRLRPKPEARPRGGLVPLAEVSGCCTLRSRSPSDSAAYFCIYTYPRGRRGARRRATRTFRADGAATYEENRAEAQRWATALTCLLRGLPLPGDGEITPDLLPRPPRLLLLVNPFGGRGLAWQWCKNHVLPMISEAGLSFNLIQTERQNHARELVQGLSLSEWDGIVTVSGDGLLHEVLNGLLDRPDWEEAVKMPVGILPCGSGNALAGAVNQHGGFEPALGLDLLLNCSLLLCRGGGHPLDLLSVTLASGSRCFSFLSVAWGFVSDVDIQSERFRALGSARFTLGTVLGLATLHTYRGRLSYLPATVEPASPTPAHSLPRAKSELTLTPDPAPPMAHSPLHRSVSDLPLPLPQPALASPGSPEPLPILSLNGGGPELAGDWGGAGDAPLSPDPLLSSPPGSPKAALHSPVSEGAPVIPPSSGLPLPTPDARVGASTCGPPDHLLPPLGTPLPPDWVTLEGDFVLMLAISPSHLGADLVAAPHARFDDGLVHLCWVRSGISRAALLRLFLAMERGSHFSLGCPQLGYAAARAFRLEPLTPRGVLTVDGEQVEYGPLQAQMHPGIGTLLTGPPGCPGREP
# [3] = molecular target: T1, Sphingosine kinase 2 (Homo sapiens); settings: at 1 µM
# [4] = molecular target: Casein kinase II subunit alpha (Homo sapiens) (UniProt P68400); settings: at 1 µM;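 note: reported value is the mean CK2 inhibition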
# [5] = molecular target: T2, Inhibitor of nuclear factor kappa-B kinase subunit alpha (Homo sapiens) (UniProt O15111); settings: at 0.1 µM
# T2 sequence (whole entry): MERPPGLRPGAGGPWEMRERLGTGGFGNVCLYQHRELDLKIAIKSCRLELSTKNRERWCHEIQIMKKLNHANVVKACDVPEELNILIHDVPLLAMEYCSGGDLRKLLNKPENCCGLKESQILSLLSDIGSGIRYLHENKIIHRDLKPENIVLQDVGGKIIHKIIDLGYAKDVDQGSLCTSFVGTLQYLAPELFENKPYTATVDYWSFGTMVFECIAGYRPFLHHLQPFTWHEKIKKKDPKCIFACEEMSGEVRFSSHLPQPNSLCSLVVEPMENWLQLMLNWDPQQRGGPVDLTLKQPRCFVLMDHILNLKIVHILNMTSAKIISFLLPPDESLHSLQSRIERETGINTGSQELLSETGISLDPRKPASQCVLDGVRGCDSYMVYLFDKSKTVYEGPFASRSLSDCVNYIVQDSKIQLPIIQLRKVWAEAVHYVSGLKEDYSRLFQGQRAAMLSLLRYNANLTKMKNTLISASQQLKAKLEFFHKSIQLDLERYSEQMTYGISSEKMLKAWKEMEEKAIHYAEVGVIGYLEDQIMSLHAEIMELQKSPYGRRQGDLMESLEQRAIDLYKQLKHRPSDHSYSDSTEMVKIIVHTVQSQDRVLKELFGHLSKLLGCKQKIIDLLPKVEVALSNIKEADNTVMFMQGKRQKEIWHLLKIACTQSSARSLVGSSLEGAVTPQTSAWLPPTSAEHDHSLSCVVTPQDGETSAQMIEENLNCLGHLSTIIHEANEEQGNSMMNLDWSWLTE
# [6] = molecular target: T2, Inhibitor of nuclear factor kappa-B kinase subunit alpha (Homo sapiens); settings: at 1 µM
# [7] = molecular target: T3, Inhibitor of nuclear factor kappa-B kinase subunit beta (Homo sapiens) (UniProt O14920); settings: at 0.1 µM
# T3 sequence (whole entry): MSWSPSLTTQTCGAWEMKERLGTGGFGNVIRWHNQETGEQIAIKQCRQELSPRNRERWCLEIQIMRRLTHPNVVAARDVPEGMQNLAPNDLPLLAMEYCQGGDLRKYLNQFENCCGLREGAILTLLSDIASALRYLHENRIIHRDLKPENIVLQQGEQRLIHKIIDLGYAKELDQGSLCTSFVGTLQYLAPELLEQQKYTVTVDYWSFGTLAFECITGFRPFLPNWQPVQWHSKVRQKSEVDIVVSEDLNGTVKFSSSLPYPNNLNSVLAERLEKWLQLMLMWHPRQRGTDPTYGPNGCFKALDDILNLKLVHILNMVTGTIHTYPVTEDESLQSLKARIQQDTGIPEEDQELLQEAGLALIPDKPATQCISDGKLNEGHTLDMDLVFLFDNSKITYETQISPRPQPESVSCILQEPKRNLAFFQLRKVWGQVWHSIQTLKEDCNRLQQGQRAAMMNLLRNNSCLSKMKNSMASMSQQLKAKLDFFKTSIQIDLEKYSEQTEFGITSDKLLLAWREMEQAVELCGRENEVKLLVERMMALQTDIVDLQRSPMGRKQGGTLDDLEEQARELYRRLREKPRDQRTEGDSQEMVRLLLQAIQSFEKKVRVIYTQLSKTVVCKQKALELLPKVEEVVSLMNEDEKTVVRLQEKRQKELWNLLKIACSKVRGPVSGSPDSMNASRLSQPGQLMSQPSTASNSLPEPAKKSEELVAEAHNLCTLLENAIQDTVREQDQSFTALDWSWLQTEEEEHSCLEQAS
# [8] = molecular target: T3, Inhibitor of nuclear factor kappa-B kinase subunit beta (Homo sapiens); settings: at 1 µM
# [9] = molecular target: T4, Inhibitor of nuclear factor kappa-B kinase subunit epsilon (Homo sapiens) (UniProt Q14164); settings: at 0.1 µM;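 note: mean inhibition of IKKε reported, from the GSK PKIS dataset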
# T4 sequence (whole entry): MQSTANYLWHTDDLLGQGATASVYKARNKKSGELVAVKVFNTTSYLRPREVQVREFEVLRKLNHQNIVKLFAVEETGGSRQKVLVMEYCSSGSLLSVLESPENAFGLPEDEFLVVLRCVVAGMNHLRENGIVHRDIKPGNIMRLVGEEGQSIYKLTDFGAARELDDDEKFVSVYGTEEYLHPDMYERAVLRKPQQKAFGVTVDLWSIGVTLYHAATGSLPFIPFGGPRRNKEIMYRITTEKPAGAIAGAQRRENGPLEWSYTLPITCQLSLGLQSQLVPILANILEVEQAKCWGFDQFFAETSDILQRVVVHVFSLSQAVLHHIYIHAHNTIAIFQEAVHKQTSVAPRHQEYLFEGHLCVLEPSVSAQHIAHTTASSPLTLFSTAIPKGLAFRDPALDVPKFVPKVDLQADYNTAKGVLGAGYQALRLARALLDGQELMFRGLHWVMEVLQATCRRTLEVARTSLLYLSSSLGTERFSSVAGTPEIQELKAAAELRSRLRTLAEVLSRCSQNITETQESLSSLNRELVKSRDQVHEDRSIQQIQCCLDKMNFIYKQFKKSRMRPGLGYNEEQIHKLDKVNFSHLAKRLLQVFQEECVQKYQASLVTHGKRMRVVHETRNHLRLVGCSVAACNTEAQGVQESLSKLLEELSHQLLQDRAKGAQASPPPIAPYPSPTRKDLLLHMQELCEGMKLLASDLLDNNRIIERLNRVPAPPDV
# Casein kinase II subunit alpha (Homo sapiens), sequence (P68400 whole entry, looked up): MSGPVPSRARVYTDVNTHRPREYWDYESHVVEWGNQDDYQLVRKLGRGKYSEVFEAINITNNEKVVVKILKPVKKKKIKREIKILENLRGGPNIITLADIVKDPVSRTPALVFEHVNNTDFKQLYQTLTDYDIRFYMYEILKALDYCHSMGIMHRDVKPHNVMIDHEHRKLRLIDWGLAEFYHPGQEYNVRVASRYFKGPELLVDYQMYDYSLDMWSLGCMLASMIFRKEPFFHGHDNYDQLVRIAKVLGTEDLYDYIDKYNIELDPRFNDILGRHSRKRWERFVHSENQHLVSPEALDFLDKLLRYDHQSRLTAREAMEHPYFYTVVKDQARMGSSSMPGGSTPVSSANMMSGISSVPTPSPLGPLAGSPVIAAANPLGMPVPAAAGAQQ
# Sphingosine kinase 1 (Homo sapiens), sequence (Q9NYA1 whole entry): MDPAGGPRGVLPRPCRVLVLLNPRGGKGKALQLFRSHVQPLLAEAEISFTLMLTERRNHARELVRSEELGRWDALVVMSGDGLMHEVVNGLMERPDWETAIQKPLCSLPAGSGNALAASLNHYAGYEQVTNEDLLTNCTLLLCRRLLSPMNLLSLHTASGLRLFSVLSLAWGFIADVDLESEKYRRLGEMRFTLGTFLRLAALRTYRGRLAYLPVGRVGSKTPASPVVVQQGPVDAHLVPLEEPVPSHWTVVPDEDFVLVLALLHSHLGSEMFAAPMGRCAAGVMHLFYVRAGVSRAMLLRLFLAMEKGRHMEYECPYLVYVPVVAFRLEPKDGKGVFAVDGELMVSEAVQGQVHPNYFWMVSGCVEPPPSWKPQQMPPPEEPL
structure (smiles),measurement,setting,value
COc1ccc(-c2ccncc2)cc1C(N)=O,inhibition,[1],-0.74%
same,inhibition,[2],0.88%
same,inhibition,[3],-0.67%
same,inhibition,[4],4.44%
same,inhibition,[5],2.55%
same,inhibition,[6],9.39%
same,inhibition,[7],4.74%
same,inhibition,[8],7.06%
same,inhibition,[9],5.87%
